The nature of experiment [1]: OV-KATE Cancer Cell Toxicity qHTS against the NCATS CANVASS Library (AID 1347345). Further: potency means the concentration at half of the fitted maximal effect. In short, it runs like this: (§1)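 Cells were seeded at 1000 per well, allowed 4 h at 37 degrees C/5% CO2, then pin-treated with an 11-point compound series. After 72 h, viability was read as CellTiter-Glo luminescence following 15min at room temperature.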
(qHTS replaces the single test concentration by a dilution series.)

A short description of experiment [2]: Panc-1005 Cancer Cell Toxicity qHTS against the NCATS CANVASS Library (AID 1347349). Further: nearly all actives have a fitted effect of over 60% in size. Further: potency means the concentration at half of the fitted maximal effect. The essentials: as §1
A short description of experiment [3]: HPAF-II 24hr Apoptosis Induction qHTS against the NCATS CANVASS Library (AID 1347356). The essentials:
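HPAF-II cells (500/well) exposed to compounds in 11-point series for 24 h at 37 degrees C; caspase-3/7 activity read by Caspase-Glo luminescence after 15 min at room temperature. Doxorubicin titration as control.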

Experiment [4] is described as follows: qHTS for ATAD5 Agonist screened against the NCATS CANVASS Library (AID 1347367).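 Further: luciferase reporter driven by ATAD5 which rises upon DNA damage.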 Further: potency means the concentration at half of the fitted maximal effect. In short, it runs like this:
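HEK293T cells stably carrying an ATAD5-controlled luciferase reporter (2000 cells/well) attached for 5 hr, then received compounds in an 11-point series for 16hr at 37C. Luminescence was read after a 30 min room-temperature reagent step.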

Experiment [5] can be described thus: G06 Cancer Cell Toxicity qHTS against the NCATS CANVASS Library (AID 1347368). Further: nearly all actives have a fitted effect of over 60% in size. Further: potency means the concentration at half of the fitted maximal effect. The essentials: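 G06 dog glioma cells, 500 per well, exposed 72 hr at 37C, 5% CO2 to compounds in an 11-point series. Cytotoxicity read as ATP content by CellTiterGlo luminescence.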
The target in experiment [6] is Nuclear receptor subfamily 1 group I member 3 (Homo sapiens) (UniProt Q14994). The experiment is described as follows: qHTS for Constitutive Androstane Receptor (CAR) Agonist screened against the NCATS CANVASS Library (AID 1347373).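 Further: every well also contained 1.5 µM PK11195 alongside the test compound.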 The essentials:
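HepG2 cells stably carrying hCAR and a CYP2B6-2.2kb luciferase reporter, treated 24hr at 37C with compounds plus 1.5uM PK11195; activation by ONE-Glo luminescence, viability by CellTiter-Fluor.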

Experiment [7] is described as follows: qHTS for Antimalaria activity screened against the NCATS CANVASS Library (AID 1347380). Further: nearly all actives have a fitted effect of over 40% in size. Further: potency means the concentration at half of the fitted maximal effect. The essentials: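 Red blood cells infected with P. falciparum Dd2 (2.5% hematocrit final, 0.3% parasitemia) were exposed to compounds in an 11-point qHTS series for 72 hr at 37C under 5% O2 and 5% CO2. Lysis buffer with SYBR Green was then added for 18 hr, and fluorescence was read at 485/535 nm.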

The nature of experiment [8]: qHTS assay for small molecule disruptors of mitochondrial membrane potential screened against the NCATS CANVASS Library (AID 1347389). Further: series mostly up to about 46 µM; nearly all actives have a fitted effect of over 60% in size. In short, it runs like this: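 HepG2 cells (2,000/well) plated overnight, then exposed to compounds in 11-point qHTS series for 1 h at 37C before 30 min Mito-MPS dye; depolarization read as fall in red aggregate (590 nm) to green monomer (535 nm) fluorescence.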

Experiment [9] in a line: qHTS for activators of Nrf2/ARE signaling pathway screened against the NCATS CANVASS Library (AID 1347391). Further: nearly all actives have a fitted effect of over 60% in size. Further: potency means the concentration at half of the fitted maximal effect. The essentials: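 ARE-bla HepG2 beta-lactamase reporter cells exposed to compounds for 16 h at 37C; CCF4 substrate 2 h, fluorescence at ex 405 nm, em 460/530 nm. Viability by CellTiter-Glo luminescence.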
A short description of experiment [10]: ZIKV-mCherry secondary qHTS for Zika virus inhibitors (AID 1347158). Further: top concentration of the series differs between compounds. The essentials: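 Vero cells (5,000/well) were given compound, then infected with ZIKV-mCherry at MOI 1 for 48–72 h at 37 °C. After PFA fixation and Hoechst staining, imaging gave percent mCherry-positive cells. The positivity threshold was RFU above 450, 3 SD over negative controls.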
The subject of experiment [11] is Zika virus NS2B-NS3 protease (linked construct). The experiment is described as follows: 384 well plate NINDS Rhodamine confirmatory qHTS for Zika virus inhibitors (AID 1347164).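 Further: fluorescence from protease cleavage of Ac-LKRR-rhodamine 110 substrate; potency means the concentration at half of the fitted maximal effect; nearly all actives have a fitted effect of over 65% in size.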 In short, it runs like this:
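Linked protease at a final 5 nM, 30 nM or 60 nM was preincubated ~15 min with compounds, then given 10 microM Ac-LKRR-Rhodamine 110. Fluorescence (ex 485/em 538 nm) after 25 min in the dark at room temperature.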

Experiment [12] in a line: Confirmatory screen NINDS Rhodamine qHTS for Zika virus inhibitors (AID 1347161). The essentials: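 Percent inhibition, normalized to uninhibited and enzyme-free controls, is fitted to a 4-parameter Hill equation. Fluorescence change comes from a 15-min cleavage of 1.5 microM bis-peptide Rhodamine110 substrate by 25 nM linked NS2B-NS3 at room temperature.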

Records with an inconclusive call do not appear. The source made the active and inactive calls. The call rests on the fitted dose curve; in most records, active means well fitted curve in the direction sought with a large enough effect; inconclusive means small, poorly fitted or top-dose-only effect, or another doubt; inactive means no such curve, though single readings can be large; an effect the other way counts as inactive or inconclusive.

Nuclear receptor subfamily 1 group I member 3 (Homo sapiens), sequence (Q14994 whole entry, looked up): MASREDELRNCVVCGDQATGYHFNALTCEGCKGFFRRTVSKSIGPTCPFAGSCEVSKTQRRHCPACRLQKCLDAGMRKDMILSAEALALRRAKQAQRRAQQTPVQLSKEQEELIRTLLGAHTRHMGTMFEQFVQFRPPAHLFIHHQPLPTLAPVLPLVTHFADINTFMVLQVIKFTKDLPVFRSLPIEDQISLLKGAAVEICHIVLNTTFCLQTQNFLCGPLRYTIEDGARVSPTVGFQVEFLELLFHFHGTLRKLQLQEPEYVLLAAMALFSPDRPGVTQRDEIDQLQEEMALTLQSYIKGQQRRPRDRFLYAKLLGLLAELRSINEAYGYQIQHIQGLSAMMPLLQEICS

As to `C[C@@H](CCC[C@]1(C)C(=O)C=C[C@]23C[C@H]4C[C@H](O[C@@]4(C)C2)C31)C(=O)N[C@@H](CO)C(=O)O` (stereo not given in full), the Potency entry in [1], in experiment [2], in experiment [4] and in experiment [5] was “inactive” in each case. For the same molecule, the call in [3] and in experiment [6] was inactive.
On to `CCCCCCCCC[C@@H]1C[C@@H]2CC[C@H]3[C@@H](C(=O)OCCCCN=C(N)N)[C@@H](C)N=C(N1)N23`, for which the Potency in experiment [1] was 13 µM (active); in [2], 14.7 µM (active); in [5], 2.05 µM (active); in [7], 1.64 µM (active). For the same molecule, the Potency entry in experiment [4], in experiment [8] and in experiment [9] was “inactive” each time. For the same molecule, the result in experiment [6] was inactive.
With `O=c1cc(-c2ccc(O)cc2)oc2c([C@@H]3OC(CO)[C@H](O)[C@@H](O)[C@H]3O)c(O)cc(O)c12` (stereo not given in full), the Potency result in experiment [1], in experiment [2], in experiment [4], in [5] and in experiment [9] was “inactive” each time.
For the molecule `CC(C)CN1CC(CNC(=O)c2ccc(Oc3ccccc3)cc2)Oc2ccnc(-c3ccc(OCC(=O)O)cc3)c2C1=O` (stereo not given), in experiment [10], the Potency entry was “inactive”. In experiment [11], the Potency was 28.2 µM (active).
In the case of `C=C1C(=O)C[C@H]2C[C@@H]1[C@]2(C)CCC=C(C)C`, the Potency entry in experiment [1] and in experiment [2] was “inactive” in each case. The result in experiment [3] and in experiment [6] was inactive. For the same molecule, the Potency in [9] is 16.6 µM (active).
For `COc1ccc2cc(NC(=O)C3=NO[C@H]4[C@H](O)C=C[C@@H](Cl)[C@@]4(O)C3)c(=O)oc2c1OC`, the Potency result in [1] and in experiment [2] was “inactive” in each case. Moreover, in [5], the Potency was 11.8 µM (active).
In the case of `Cc1ccc(Nc2nnc(-c3ccc(C)c(S(=O)(=O)NCc4nc5ccccc5[nH]4)c3)c3ccccc23)cc1`, the Potency entry in [10] was “inactive”.
With `C[C@@H](O)[C@H]1OC(=O)C=C2[C@]3(C)[C@H]4[C@H](OC(=O)[C@@]4(C)[C@@H](O)[C@H]4O[C@H]43)[C@H]3O[C@@]231`, the Potency is 3.34 µM (active) in experiment [1], 2.11 µM (active) in experiment [2], 0.524 µM (active) in experiment [4] and 1.48 µM (active) in [5]. Moreover, the molecule was classed as inactive in experiment [3] and in [6].
As for `C=C1C[C@@]23C=CC(=O)[C@@](C)(CCC(=O)Nc4c(O)ccc(C(=O)O)c4O)C2C[C@@H]1CC3` (stereo not given in full), the Potency entry in [1], in experiment [2], in experiment [4] and in experiment [8] was “inactive” each time. Further, the molecule was called inactive in experiment [3] and in experiment [6]. Also, in [9], the Potency was 18.6 µM (active).
For `C/C1=C\CC(=O)/C=C/C=C\c2csc(n2)[C@@H](C)NC(=O)C[C@@](S)([C@@H](C)C(=O)O)CC1`, the Potency result in [1], in experiment [2], in [4], in experiment [5], in [7] and in experiment [8] was “inactive” in each case. Also, in experiment [9], the Potency was 18.6 µM (active).
For the molecule `O=Cc1ccc2n1C[C@@]1(C[C@H](O)[C@@H](CO)O1)OC2`, the Potency entry in experiment [1], in experiment [2], in [4], in [5] and in [9] was “inactive” throughout. Also, the molecule was classed as inactive in experiment [3] and in experiment [6].
Turning to `C=C1c2c(Cl)ccc(O)c2C(O)=C2C(=O)[C@]3(O)C(O)=C(C(N)=O)C(=O)[C@@H](N(C)C)[C@@H]3[C@@H](O)C12` (stereo not given in full), the Potency result in experiment [10] is “inactive”. For the same molecule, the Potency in experiment [12] is 13.9 µM (active); in [11], 20 µM (active).

(Values after PubChem BioAssay (NCATS).)
